BoNT F protease = BoNT/F light chain protease inhibitors, primary screen, biochemical, flow cytometry, MLPCN library. hit rate 0.22% among 360,000. Botulinum neurotoxin type F light chain protease (Clostridium botulinum). inhibition, % at 10 µM. Multiplex microsphere protease cleavage assay; in the data active = inhibition above about 35%, passing the limit was not always enough; inconclusive = no clear call, values can overlap the other calls; also: plate controls were buffer without enzyme for full effect and enzyme alone for no effect
Autofluor counter = compound fluorescence in toxin protease inhibitor counterscreen; compound autofluorescence counterscreen, microsphere flow cytometry; hits give high values; fluorescence intensity (no concentration beside the values); hit rate 3.1% among 360,000; AID 624483; in the data active = fluorescence intensity above about 16000; inconclusive = no clear call, values can overlap the other calls
Anthrax LF prot = Bacillus anthracis LF protease inhibitors, primary screen, biochemical, multiplex microsphere, MLPCN library. Lethal factor (Bacillus anthracis), P15917. multiplex microsphere protease cleavage assay. inhibition, % at 10 µM. hit rate 0.12% among 360,000. AID 588501, 2011; also: plate controls were buffer without enzyme for full effect and enzyme alone for no effect
BoNT-A LC inh2 = BoNT/A light chain protease inhibitors, primary screen, biochemical, flow cytometry, MLPCN library | hit rate 0.17% among 360,000 | multiplex microsphere protease substrate cleavage | inhibition, % at 10 µM; also: plate controls were buffer without enzyme for full effect and enzyme alone for no effect
Active calls of the source: *; u = inconclusive. Rows were chosen to be rich in hits. Some 3.5% of all compounds tested hit in one or more screens of this group. Rule as the data show it, unless noted: active = inhibition above about 30%; inconclusive = no clear call, values can overlap the other calls; inactive = below that.

SMILES	BoNT F protease	Autofluor counter	Anthrax LF prot	BoNT-A LC inh2
Cc1ccc(C2C(C#N)=C(N)N(c3cccnc3)C3=C2C(=O)CCC3)c(C)c1 (stereo not drawn)	-3	3873	-15	-1
CCc1nc(NCc2ccc3c(c2)OCO3)c2oc3ccccc3c2n1	-6	23489*	-2	u
OCCNc1nc(C2CC2)nc2c1nnn2Cc1ccccc1Cl	-2	23293*	0	u
CCOC(=O)N1CCN(C(=O)c2cn(C)c(=O)c3c2c2ccccc2n3C)CC1	3	22295*	0	2
CCCOC(=O)c1ccc(NC(=O)CCC(=O)OCC)cc1	11	21063*	0	4
COCC(=O)Nc1c(C(=O)Nc2ccccc2OC)oc2ccccc12	-5	23967*	-2	-1
COc1ccc(CNC(=O)/C=C/c2cc([N+](=O)[O-])ccc2OC(F)F)cc1	-2	16762*	2	u
COCCNC(=O)c1ccc(NS(=O)(=O)c2ccc3[nH]c(=O)[nH]c3c2)cc1	2	6238	0	0
Cc1cc(NC(=O)C(C)Sc2nnc(NCc3ccco3)s2)no1 (stereo not drawn)	3	3678	3	0
CCNC(=O)C1CN(S(=O)(=O)c2ccccc2)CCN1S(=O)(=O)c1ccccc1 (stereo not drawn)	5	9897	1	0
O=C1CSc2ccccc2N1Cc1ccc(F)cc1	14	21142*	-4	6
COc1ccc(NC(=O)CC2C(=O)N(CCc3ccccc3)C(=S)N2Cc2cccnc2)cc1 (stereo not drawn)	-6	20810*	0	-3
CC1=CC(C)(C)N2C(=O)C3(SCC(=O)N3c3ccc(O)cc3)c3cc(C)cc1c32 (stereo not drawn)	3	20630*	-4	3
COc1cccc(C(=O)N2CCCN(C)CC2)c1OC	37*	3084	16	4
Cc1cn([C@H]2C[C@H](O)[C@@H](/C=C/C(=O)NCCc3ccc(S(N)(=O)=O)cc3)O2)c(=O)[nH]c1=O	1	4488	-8	-1
Cc1ccc(OCC(=O)NNC(=O)CCC(=O)NCc2ccccc2)cc1	1	22071*	-1	1
CCC(=O)Nc1c(C)c(CC)nc2ccccc12	-2	16775*	-8	-3
Cc1cc2nc(C)n(CCCN)c2cc1C	7	22118*	3	2
CCN1C(=O)c2ccc(C(=O)NCc3ccc4c(c3)OCO4)cc2C1=O	-2	16137*	-2	0
Cc1ccc(-n2ncc3c(=O)n(CC#N)cnc32)cc1	-2	20625*	-1	0
CCOC(=O)N1CCN(c2nc(C)c3c(n2)CC(C)CC3=O)CC1 (stereo not drawn)	-1	23668*	-4	0
Cc1cccc(C)c1NC(=O)CNC(=O)c1ccc(COc2ccccc2)cc1	9	5354	-3	1
CN(C)C/C=C(/c1ccc(Br)cc1)c1cccnc1	-6	5367	2	0
Cc1cccc(C)c1OCC(=O)NCc1nnc(SCC(=O)NC2CCCCC2)n1C	-5	22773*	-5	u
CC1(c2ccccc2)NC(=O)N(CC#N)C1=O (stereo not drawn)	-3	3848	-1	-1
SMILES	BoNT F protease	Autofluor counter	Anthrax LF prot	BoNT-A LC inh2
COc1ccccc1NC(=O)CSc1nc(=O)n(CCN2CCOCC2)c2c1CCC2	4	5185	0	1
CCCN1CCC(NC(=O)Cc2ccc(C)cc2)CC1	-6	3867	-10	0
Cc1nnc(SCC(=O)Nc2ccc3c(c2)OCCO3)s1	-5	21759*	-1	-5
CCn1c(SCC(=O)Nc2ccccc2OC)nnc1-c1cnccn1	-2	16989*	-4	-1
CCOC(=O)c1nn(-c2ccc(F)cc2)c2nc(CC(C)C)c(C#N)c(=O)n12	12	18268*	-20	8
CSC(=NC#N)N1CCN(c2ccccc2)CC1	-4	20884*	1	u
C/C(=N\Nc1ccc2nncn2n1)c1ccc(Br)s1	20	3865	12	1
CCCn1c(=O)c2ccccc2n2c(SCC(=O)NCc3cccs3)nnc12	34	3805	5	2
N#Cc1nc(COc2ccccc2Cl)oc1NCc1ccc(F)cc1	-8	22901*	-6	-6
CCSc1ccccc1C(=O)NCc1ccc(S(N)(=O)=O)cc1	-2	23721*	0	-1
O=c1c2ccccc2nc(-c2ccoc2)n1-c1ccccc1Cl	2	22805*	-2	1
CCc1cccc2c(C(=O)CSc3nncn3-c3ccc(OC)cc3)c[nH]c12	4	2304	1	1
COc1cc(OC)cc(C(=O)NC2CCSC2=O)c1 (stereo not drawn)	-4	17088*	-2	-1
O=C(O)c1cccc(S(=O)(=O)Nc2ccc3c(c2)OCO3)c1	2	21051*	0	u
C/C(=N\N(Cc1ccccc1)c1ccccc1)c1ccncc1	-7	4451	-4	-1
CC(C)C(=O)Nc1cccc(-c2cnc3ccccc3n2)c1	0	20196*	-1	2
COc1ccccc1OCCn1ccnc1	u	4190	13	0
COC(=O)c1c(S(N)(=O)=O)c2ccccc2n1C	-5	21700*	-3	-2
CCC1(C)Cc2ccccc2-c2nc(NCCO)n(-c3ccc(C)cc3)c(=O)c21 (stereo not drawn)	-6	4643	0	0
Cc1cc(O)ccc1C1(c2ccc(O)cc2C)OC(=O)c2ccccc21	-3	2957	1	0
c1ccc(-c2nnc(-c3ccco3)n2-c2ccccc2)cc1	9	4185	-10	-1
COc1ccccc1C(CNC(=O)c1ccc(OCc2c(C)noc2C)cc1)N1CCCC1 (stereo not drawn)	-4	15575	-3	-6
Cn1c(SCC(=O)c2ccccc2)nnc1-c1ccncc1	-1	4660	-2	-2
Cc1ccccc1NC(=O)C1CCN(c2cnccn2)CC1	-5	21599*	-3	-2
CCn1c(CSc2nc3ccccc3s2)n[nH]c1=S	-3	20748*	-1	-2
COc1ccc(NC(=O)CSC2CCCCC2)cc1	-3	21701*	2	-3
COc1cc(CNCc2ccccn2)ccc1OCC(N)=O	3	6786	0	0
Cc1ccccc1Cn1ccc(-c2ccc3c(c2)OCO3)n1	-2	20609*	0	u
